This note sets out measurements from PubChem BioAssay AID1850 (Southern Research Specialized Biocontainment Screening …, 2009).

Hit rate of the full screen: of about 310,000 compounds, about 1,000 (0.32%) were called active. These entries were drawn from the full list. Measured potencies and affinities stand elsewhere. A number with no mark means an inactive call. No rule for the calls is given here.

This assay can be described thus: PhoP regulon inhibitors, Salmonella typhi PhoP promoter GFP reporter, confirmatory (AID 1850).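 Also: 0% = induced wells with vehicle and 100% = uninduced wells.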 The settings on record: fluorescence, 4 h, at 50 µM, stronger effect = higher value.
Usually inhibition stands for the relative decrease from the control value, in per cent. For `Cc1ccc(C[n+]2cc(-c3ccc(Cl)cc3)n3c2CCC3)cc1`, the inhibition was 8.21%.

As to `Cc1ccc(-c2c[n+](Cc3cccc(Cl)c3)c3n2CCC3)cc1`, the inhibition is 9.09%.

For `Clc1ccc(C[n+]2cc(-c3ccccc3)n3c2CCC3)cc1Cl`, the inhibition is -4.76%.

As for `Clc1ccc(-c2c[n+](Cc3ccc(Br)cc3)c3n2CCCCC3)cc1`, the inhibition is 4.54%.

As for `COc1ccc(NC(=S)NC(C)C(c2ccccc2)N2CCOCC2)cc1` (configuration not stated), the inhibition is -8.71%.

For `O=C(CNC(=O)Cc1ccc(Cl)cc1)NCC(=O)N1CCCCC1`, the inhibition is -7.52%.

For the molecule `C=CCn1c(NC(=O)c2ccc(Br)o2)c(S(=O)(=O)c2ccccc2)c2nc3ccccc3nc21`, the inhibition was 21.1%.

Turning to `CC(=O)Nc1c(S(=O)(=O)c2ccccc2)c2nc3ccccc3nc2n1Cc1ccccc1`, the inhibition was -2.36%.

As to `CCC(=O)Nc1c(C#N)c2nc3ccccc3nc2n1C1CCCCC1`, the inhibition is 0.26%.

Consider `CCCCn1c(NS(=O)(=O)c2ccc(C)cc2)c(C(=O)OCC)c2nc3ccccc3nc21`, for which the inhibition is -4.9%.

Take `Nc1c(S(=O)(=O)c2ccccc2)c2nc3ccccc3nc2n1C1CC1`: the inhibition is 0.22%.

On to `CCCCCn1c(NC(=O)c2ccco2)c(S(=O)(=O)c2ccc(C)cc2)c2nc3ccccc3nc21`, for which the inhibition is -3.82%.

For the molecule `CCOC(=O)c1c(NS(=O)(=O)c2ccccc2)n(CCCOC)c2nc3ccccc3nc12`, the inhibition is -3.68%.

For the molecule `CCCCn1c(N)c(S(=O)(=O)c2ccc(C)cc2)c2nc3ccccc3nc21`, the inhibition is -6.91%.

Take `CCOC(=O)c1c(C(=O)OCC)c(C)n(Cc2cc(OC)c(OC)c(OC)c2)c1C`: the inhibition is -2.04%.

For `COc1ccc(C(=O)N/N=C/c2c(C)nn(-c3ccccc3)c2OC)cc1`, the inhibition was -1.74%.

As to `CCn1c(SCC(=O)NCc2ccccc2)nnc1C(CO)NC(=O)c1ccccc1` (configuration not stated), the inhibition is -10.3%.

For `CCC(=O)c1ccc(N2CCN(C(=O)Cc3ccccc3)CC2)c(F)c1`, the inhibition is 18.2%.

In the case of `CCOC(=O)c1c(N)nn(C(C)=O)c1-c1ccccc1`, the inhibition was -5.98%.

In the case of `Cc1ccccc1OCC(=O)Nc1nnc(COc2ccccc2)s1`, the inhibition is -8.87%.

As to `CCCCn1c(SCC(=O)Nc2nnc(CC)s2)nc2ccccc2c1=O`, the inhibition was -4.64%.

With `O=C(N/N=C\c1ccc(Cl)s1)c1ccc(Cn2cccn2)o1`, the inhibition is -13.9%.

Regarding `C=C(C)c1cccc(C(C)(C)NC(=O)NCCCN2CCCC2=O)c1`, the inhibition was -0.97%.

In the case of `Cc1noc(C)c1CSCC(=O)N1CCN(c2ccc([N+](=O)[O-])cc2)CC1`, the inhibition was 2.46%.

Regarding `CCCCn1c(NC(=O)c2ccc(Br)o2)c(S(=O)(=O)c2ccccc2)c2nc3ccccc3nc21`, the inhibition is -28%.

`Cc1ccc(S(=O)(=O)c2c(N)n(CCCO)c3nc4ccccc4nc23)cc1`: the inhibition was 0.68%.

As to `O=[N+]([O-])c1ccc(/C=[N+](\[O-])[C@@H]2CCCC[C@@H]2/[N+]([O-])=C/c2ccc([N+](=O)[O-])o2)o1`, the inhibition was 7.15%.

As to `CCc1ccc(C(=O)/C=C/c2ccc([N+](=O)[O-])o2)cc1`, the inhibition was -7.72%.

For `O=c1oc2cc(S(=O)(=O)NCCCO)ccc2c2ccc(S(=O)(=O)NCCCO)cc12`, the inhibition was 0.32%.

`O=C(Nc1ccccc1)c1cc2ccccc2o1`: the inhibition is 21.6%.

For `Cc1cccc(NC(=O)c2cc3ccccc3o2)c1`, the inhibition is -8.7%.

Take `COc1ccc(Nc2cc(Nc3cc(OC)c(OC)c(OC)c3)ncn2)cc1`: the inhibition was 10.6%.

For the molecule `Cc1ccc(NC(=O)CS(=O)CC(=O)Nc2ccc(N3CCOCC3)cc2)cc1Cl` (configuration not stated), the inhibition was 12.6%.

`CC(C(=O)c1ccc(Br)cc1)[n+]1cccc(NC(=O)c2ccccc2)c1` (configuration not stated): the inhibition is 4.99%.

For `CC(C(=O)c1ccc(-c2ccccc2)cc1)[n+]1cccc(C(N)=O)c1` (configuration not stated), the inhibition is 5.49%.

As for `CCOC(=O)C1=C(c2ccccc2)OC(N)=C(C#N)C1c1cccnc1` (configuration not stated), the inhibition was 9.75%.

Consider `CC(=O)C1=C(C)OC(N)=C(C#N)C1c1cccnc1` (configuration not stated), for which the inhibition was -13.9%.

In the case of `CCC(C)(C)n1nnnc1C(c1cc2cc(C)cc(C)c2[nH]c1=O)N1CCN(C(=O)c2ccco2)CC1` (configuration not stated), the inhibition was 8.8%.

As to `COc1ccccc1C1/C(=C(\O)c2ccc3c(c2)OCCO3)C(=O)C(=O)N1CCCn1ccnc1` (configuration not stated), the inhibition was 5.32%.

Turning to `CCOC(=O)N1CCN(Cc2ccc(O)c3ncccc23)CC1`, the inhibition is 1.82%.

`COCc1cc(CN2CCN(C)CC2)c(O)c2ncccc12`: the inhibition is 4.48%.

In the case of `O=c1oc2ccccc2c(O)c1Cc1cc(Cl)c2cccnc2c1O`, the inhibition was 10.9%.

As for `CN1CCN(Cc2cc(Cl)c3cccnc3c2OC(=O)c2cccs2)CC1`, the inhibition was -8.42%.

As for `CCOC(=O)N1CCN(Cc2ccccc2Cl)CC1`, the inhibition is -4.15%.

Regarding `O=c1c(CN2CCN(c3ccccn3)CC2)coc2ccccc12`, the inhibition was -1.82%.

As for `COc1ccc2nc(N(CCN(C)C)C(=O)c3ccc(C(=O)c4ccccc4)cc3)sc2c1`, the inhibition is -16%.

For `Cc1ccccc1CSCC(Nc1ccc(C(=O)O)cc1[N+](=O)[O-])C(=O)O` (configuration not stated), the inhibition was -0.8%.

With `CCc1nnc(NS(=O)(=O)c2ccc(N3C(=O)C4CC=C(Cl)CC4C3=O)cc2)s1` (configuration not stated), the inhibition was 5.39%.

For the molecule `COc1ccc2nc(NCc3ccccc3)[nH]c2c1`, the inhibition is 18.6%.

Turning to `c1ccc(CNc2nc3ccccc3[nH]2)cc1`, the inhibition was -2.74%.

Turning to `Cc1cc([N+](=O)[O-])nn1CC(=O)N1CCOCC1`, the inhibition is 12.6%.

For `c1ccc(-c2cc(-c3ccccc3)[n+](-c3ccccc3)c(-c3ccccc3)c2)cc1`, the inhibition is 19.1%.

For the molecule `Clc1ccc(C[n+]2c(-c3ccccc3)cc(-c3ccccc3)cc2-c2ccccc2)cc1`, the inhibition was 16.5%.

For the molecule `Fc1ccc(C[n+]2c(-c3ccccc3)cc(-c3ccccc3)cc2-c2ccccc2)cc1`, the inhibition is 11.1%.

With `Cc1ccc(-c2cc(-c3ccccc3)cc(-c3ccccc3)[n+]2-c2ccccc2)cc1`, the inhibition is 20.6%.

On to `CCC1CCCCN1C(=O)c1cc(COc2ccc(-n3cncn3)cc2)on1` (configuration not stated), for which the inhibition is -7.8%.

For `CN(c1ccccc1C(=O)Nc1ccc(S(=O)(=O)N2CCCC2)cc1)S(C)(=O)=O`, the inhibition is 9.12%.
